Bim-Mcl-1: inhibitors of Bim-Mcl-1 interaction, human; AID 1009; inhibition, % at 10 µM; Q07820; 190,000 compounds, 0.1% hits; Bead-based flow cytometry, Bim peptide-Mcl-1 binding; in the data active means inhibition above about 40%
Target sequence (Q07820 whole entry, looked up): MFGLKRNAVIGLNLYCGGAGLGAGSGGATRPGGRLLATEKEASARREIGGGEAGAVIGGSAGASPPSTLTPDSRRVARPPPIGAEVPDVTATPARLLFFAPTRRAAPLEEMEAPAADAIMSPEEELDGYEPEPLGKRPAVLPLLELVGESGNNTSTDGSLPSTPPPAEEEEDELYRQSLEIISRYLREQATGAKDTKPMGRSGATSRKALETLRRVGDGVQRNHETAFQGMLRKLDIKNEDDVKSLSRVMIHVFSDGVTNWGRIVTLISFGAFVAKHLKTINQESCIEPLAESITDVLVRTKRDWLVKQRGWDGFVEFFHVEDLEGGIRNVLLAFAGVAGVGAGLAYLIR
eIF4E-4G inh: blocks eIF4E binding to eIF4G | P63073+Q04637 | TR-FRET eIF4E-eIF4GI(517-606) binding, 2 h | inhibition, % at 21.7 µM | 220,000 compounds, 0.37% hits | AID 782
p47phox inh: blocks human p47phox regulatory protein of NADPH oxidases. P14598. p47phox/p22phox peptide binding, fluorescence polarization, 2 h. inhibition, % at 24.7 µM. 220,000 compounds, 0.53% hits. AID 1274
Mcl1 Bid PPI: Mcl-1/Bid interaction inhibition. inhibition, % at 21.7 µM. TR-FRET Mcl-1/Bid-Dy647 peptide binding, 1536-well. 220,000 compounds, 0.97% hits. Q07820;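 active means compounds that cut the binding signal by more than half at the single screening dose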;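 further: His-tagged Mcl-1 with europium anti-His antibody binding Bid BH3 peptide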
14-3-3 Bad inh: disrupts binding of bovine 14-3-3 zeta to phospho-Bad peptide. TR-FRET 14-3-3zeta/Dy647-pBad peptide displacement, 1 h. inhibition, % at 21.7 µM. 220,000 compounds, 0.71% hits;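 active means inhibition above about 70%, limit read from the data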
Target sequence (P63103 whole entry, looked up): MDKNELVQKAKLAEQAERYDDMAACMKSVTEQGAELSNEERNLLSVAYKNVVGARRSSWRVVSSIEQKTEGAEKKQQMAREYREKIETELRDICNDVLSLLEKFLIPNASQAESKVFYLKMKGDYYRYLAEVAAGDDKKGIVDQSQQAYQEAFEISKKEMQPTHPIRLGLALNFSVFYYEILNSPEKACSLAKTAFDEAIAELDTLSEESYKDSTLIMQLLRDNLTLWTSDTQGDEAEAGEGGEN
Mcl1-Noxa inh: disrupts binding of human Mcl-1 to Noxa peptide; 220,000 compounds, 1.5% hits; AID 1022; Q07820; TR-FRET Mcl-1/Noxa peptide binding, 2 h; inhibition, % at 21.7 µM;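 active means compounds that cut the protein-peptide binding signal by more than 50% relative to plate controls in a single-dose test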;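 further: His-tagged Mcl-1 with rhodamine Noxa BH3 peptide and terbium anti-His antibody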
Numbers stand for hits. A selection: hits, their analogues and other compounds. The true share with any hit is near 3.4%.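 How the source made its calls, unless noted: active means inhibition above about 30% (limit read from the data); inactive means the rest.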

What do the screens show for `O=C(CNC1CCCCCC1)Nc1ccccc1N1CCCCC1`?
Bim-Mcl-1: inactive; eIF4E-4G inh: inactive; p47phox inh: inactive; Mcl1 Bid PPI: inactive; 14-3-3 Bad inh: inactive; Mcl1-Noxa inh: inactive

Results for Cc1cccc(C(=O)N2CCc3cc(-c4nc(NC(=O)Cn5nnc6ccccc6c5=O)sc4C)ccc32)c1 ?
Bim-Mcl-1: inactive; eIF4E-4G inh: inactive; p47phox inh: inactive; Mcl1 Bid PPI: 66.5; 14-3-3 Bad inh: inactive; Mcl1-Noxa inh: 50.8

How did CCOC(=O)C1CCCCN1Cc1cn(C)nc1-c1ccccc1F (stereo not given) do in these assays?
eIF4E-4G inh: inactive; p47phox inh: inactive; Mcl1 Bid PPI: inactive; 14-3-3 Bad inh: inactive; Mcl1-Noxa inh: inactive

How did C=CCn1c(SCC(=O)Nc2sc3c(c2C#N)CCC3)nnc1C1COc2ccccc2O1 (stereo not given) do in these assays?
Bim-Mcl-1: inactive; eIF4E-4G inh: inactive; p47phox inh: inactive; Mcl1 Bid PPI: 55; 14-3-3 Bad inh: inactive; Mcl1-Noxa inh: inactive

How did O=C(Cn1c(=O)n(-c2ccccc2)c(=O)c2sccc21)N1CCCC1 do in these assays?
Bim-Mcl-1: inactive; eIF4E-4G inh: inactive; p47phox inh: inactive; Mcl1 Bid PPI: inactive; 14-3-3 Bad inh: inactive; Mcl1-Noxa inh: 104.5

How did O=C(COC(=O)c1ccccc1)NCc1ccco1 do in these assays?
Bim-Mcl-1: inactive; eIF4E-4G inh: inactive; p47phox inh: inactive; Mcl1 Bid PPI: inactive; 14-3-3 Bad inh: inactive; Mcl1-Noxa inh: inactive

Results for Cc1nc2cc(-c3ccsc3-n3c(C)ccc3C)[nH]n2c(=O)c1Cl ?
Bim-Mcl-1: inactive; eIF4E-4G inh: inactive; p47phox inh: inactive; Mcl1 Bid PPI: inactive; 14-3-3 Bad inh: inactive; Mcl1-Noxa inh: 61.0

Results for CCN(CC)C(=O)Cn1cc(C(=O)C2CC2)c2ccccc21 ?
Bim-Mcl-1: inactive; eIF4E-4G inh: inactive; p47phox inh: inactive; Mcl1 Bid PPI: inactive; 14-3-3 Bad inh: inactive; Mcl1-Noxa inh: inactive

What do the screens show for `O=C(O)CC12CC3CC(C1)CC(n1ncc(NCc4ccccc4Cl)c(Cl)c1=O)(C3)C2`?
eIF4E-4G inh: inactive; p47phox inh: inactive; Mcl1 Bid PPI: 57; 14-3-3 Bad inh: inactive; Mcl1-Noxa inh: inactive

Results for Cc1c(NC(=S)NC(C)(C)C)c(=O)n(-c2ccccc2)n1C ?
Bim-Mcl-1: inactive; eIF4E-4G inh: inactive; p47phox inh: inactive; Mcl1 Bid PPI: inactive; 14-3-3 Bad inh: inactive; Mcl1-Noxa inh: inactive

How did Cc1cc(-c2nn(-c3ccccc3)cc2/C=C2\SC(N)=NC2=O)ccc1OC(C)C do in these assays?
Bim-Mcl-1: 94; eIF4E-4G inh: inactive; p47phox inh: inactive; Mcl1 Bid PPI: inactive; 14-3-3 Bad inh: inactive; Mcl1-Noxa inh: inactive

Results for Cc1ccsc1/C=N/n1c(-c2cccnc2)n[nH]c1=S ?
Bim-Mcl-1: inactive; eIF4E-4G inh: 34.6; p47phox inh: inactive; Mcl1 Bid PPI: inactive; 14-3-3 Bad inh: inactive; Mcl1-Noxa inh: inactive

How did CCCc1cc(=O)n2[nH]cnc2n1 do in these assays?
Bim-Mcl-1: inactive; eIF4E-4G inh: inactive; p47phox inh: 31.9; Mcl1 Bid PPI: inactive; 14-3-3 Bad inh: inactive; Mcl1-Noxa inh: inactive

Results for O=Cc1cn(-c2ccccc2)nc1-c1cc2cc(O)ccc2oc1=O ?
Bim-Mcl-1: inactive; eIF4E-4G inh: inactive; p47phox inh: inactive; Mcl1 Bid PPI: 61; 14-3-3 Bad inh: inactive; Mcl1-Noxa inh: inactive

How did C#CCOCCOCCOCCNc1nc(N2CCN(C(=O)[C@H](CCCCN)n3cc([C@@H](N)CO)nn3)CC2)nc(N2CCN(C(=O)[C@H](Cc3cc4ccccc4[nH]3)n3cc([C@@H](N)Cc4ccc(O)cc4)nn3)CC2)n1 do in these assays?
Bim-Mcl-1: inactive; eIF4E-4G inh: inactive; p47phox inh: 38.7; Mcl1 Bid PPI: inactive; 14-3-3 Bad inh: inactive; Mcl1-Noxa inh: inactive

How did COc1cc2c(ccc3cc(OC)c(OC)c(O)c32)cc1O do in these assays?
eIF4E-4G inh: inactive; p47phox inh: inactive; Mcl1 Bid PPI: inactive; 14-3-3 Bad inh: 78; Mcl1-Noxa inh: 107

Results for O=C(c1cccnc1)N1CCN(CCCc2ccccc2)CC1 ?
Bim-Mcl-1: inactive; eIF4E-4G inh: inactive; p47phox inh: inactive; Mcl1 Bid PPI: inactive; 14-3-3 Bad inh: 72.2; Mcl1-Noxa inh: inactive

What do the screens show for `CCCCN(Cc1cc2cc(OC)ccc2[nH]c1=O)C(=O)c1ccccn1`?
Bim-Mcl-1: inactive; eIF4E-4G inh: inactive; p47phox inh: inactive; Mcl1 Bid PPI: 65; 14-3-3 Bad inh: inactive; Mcl1-Noxa inh: inactive

What do the screens show for `O=C(CCSCc1ccc(Cl)cc1)NCc1cccnc1`?
Bim-Mcl-1: inactive; eIF4E-4G inh: inactive; p47phox inh: inactive; Mcl1 Bid PPI: inactive; 14-3-3 Bad inh: inactive; Mcl1-Noxa inh: inactive

What do the screens show for `COC(=O)COc1ccc(/C=N/NC(=O)c2ccc(N(Cc3ccccc3)S(C)(=O)=O)cc2)cc1`?
Bim-Mcl-1: inactive; eIF4E-4G inh: inactive; p47phox inh: 55; Mcl1 Bid PPI: inactive; 14-3-3 Bad inh: inactive; Mcl1-Noxa inh: inactive

How did Nc1nc(SCC(=O)Nc2ccc([N+](=O)[O-])cc2)n[nH]1 do in these assays?
Bim-Mcl-1: inactive; eIF4E-4G inh: inactive; p47phox inh: inactive; Mcl1 Bid PPI: inactive; 14-3-3 Bad inh: inactive; Mcl1-Noxa inh: inactive

Results for Fc1ccccc1COc1ccc(Br)cc1CNCc1ccncc1 ?
Bim-Mcl-1: inactive; eIF4E-4G inh: inactive; p47phox inh: inactive; Mcl1 Bid PPI: inactive; 14-3-3 Bad inh: 80; Mcl1-Noxa inh: inactive

How did CC1CCCCN1C(=O)Cn1c(=O)n(-c2ccc(F)cc2)c(=O)c2sccc21 (stereo not given) do in these assays?
Bim-Mcl-1: inactive; eIF4E-4G inh: 75.0; p47phox inh: inactive; Mcl1 Bid PPI: inactive; 14-3-3 Bad inh: inactive; Mcl1-Noxa inh: inactive

What do the screens show for `COCCn1c(N)c(C(=S)NC(=O)c2cccs2)c(=O)[nH]c1=O`?
eIF4E-4G inh: inactive; p47phox inh: inactive; Mcl1 Bid PPI: inactive; 14-3-3 Bad inh: inactive; Mcl1-Noxa inh: 70

Results for CCNC(=O)c1ccc(C23CC4CC(CC(C4)C2)C3)o1 ?
Bim-Mcl-1: inactive; eIF4E-4G inh: inactive; p47phox inh: inactive; Mcl1 Bid PPI: inactive; 14-3-3 Bad inh: inactive; Mcl1-Noxa inh: inactive

Results for O=C(Nc1ccc(N2CCCCC2)cc1)c1ccccc1 ?
Bim-Mcl-1: inactive; eIF4E-4G inh: inactive; p47phox inh: inactive; Mcl1 Bid PPI: inactive; 14-3-3 Bad inh: inactive; Mcl1-Noxa inh: inactive

What do the screens show for `O=C(CSc1ccccc1)Nc1cc(S(=O)(=O)N2CCOCC2)ccc1N1CCOCC1`?
Bim-Mcl-1: inactive; eIF4E-4G inh: inactive; p47phox inh: inactive; Mcl1 Bid PPI: inactive; 14-3-3 Bad inh: inactive; Mcl1-Noxa inh: inactive

Results for COCCNC(=S)Nc1ccc2[nH]c(=O)[nH]c2c1 ?
Bim-Mcl-1: inactive; eIF4E-4G inh: inactive; p47phox inh: inactive; Mcl1 Bid PPI: inactive; 14-3-3 Bad inh: inactive; Mcl1-Noxa inh: inactive

How did CCOC(=O)C1CCN(Cc2cn(C)nc2-c2ccc(Oc3ccccc3)cc2)CC1 do in these assays?
Bim-Mcl-1: inactive; eIF4E-4G inh: inactive; p47phox inh: inactive; Mcl1 Bid PPI: inactive; 14-3-3 Bad inh: inactive; Mcl1-Noxa inh: inactive

Results for O=C(CSCc1ccccc1Br)N/N=C/c1ccccc1C(=O)O ?
Bim-Mcl-1: inactive; eIF4E-4G inh: inactive; p47phox inh: inactive; Mcl1 Bid PPI: inactive; 14-3-3 Bad inh: 83; Mcl1-Noxa inh: inactive
